Out of some 5,500 compounds screened, about 2,000 (36%) were called active. Not shown: some 18% with an inconclusive outcome. No stated cut-off is given here; in the data, active means normalized growth mostly below about 0.91 (no sharp cut-off); inconclusive means no clear call, values can overlap the other calls; inactive means mostly above about 0.92. The list shows a part of the results.
Test: chemical genetic growth profiling, strain panel (AID 1159580);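 further: tested at 20 µM; growth read once vehicle control cultures reached saturation at 30 °C; 1 = growth at the plate median or of vehicle wells; lower values mean less growth of the strain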
Settings: S. cerevisiae deletion strains, growth OD
[1] = locus YAL013W, strain DEP1, active compounds read low
[2] = locus YDL101C, strain DUN1, active compounds read low
[3] = locus YDR150W, strain NUM1, active compounds read low
[4] = locus YGR078C, strain PAC10, active compounds read low
[5] = locus YHR030C, strain SLT2, active compounds read low
[6] = locus YJL187C, strain SWE1, active compounds read low
[7] = locus YNL153C, strain GIM3, active compounds read low
[8] = locus YNL322C, strain KRE1, active compounds read low
[9] = locus YPL055C, strain LGE1, active compounds read low
[10] = locus YPL241C, strain CIN2, active compounds read low
[11] = locus YAL040C, strain CLN3, active compounds read low
[12] = locus YCL061C, strain MRC1 (second series), active compounds read low
[13] = locus YDR363W, strain ESC2, active compounds read low
[14] = locus YER002W, strain NOP16, active compounds read low
[15] = locus YNL175C, strain NOP13, active compounds read low
[16] = locus YNL197C, strain WHI3, active compounds read low
[17] = locus YNL224C, strain SQS1, active compounds read low
[18] = locus YOR083W, strain WHI5 (second series), active compounds read low
[19] = locus YHR079C, strain IRE1, active compounds read low
[20] = locus YJL095W, strain BCK1, active compounds read low
[21] = locus YJR066W, strain TOR1, active compounds read low
[22] = locus YLR113W, strain HOG1, active compounds read low
[23] = locus YNL183C, strain NPR1, active compounds read low
[24] = locus YOR231W, strain MKK1, active compounds read low
[25] = locus YPL256C, strain CLN2, active compounds read low

Measured: normalized growth

O=C(Nc1ccccc1C(=O)NC1CCCCNC1=O)c1cccs1 (centres undefined)
inactive: [1] 1 | locus YBR229C, strain ROT2, active compounds read low 1.01 | [2] 1 | locus YDL134C, strain PPH21, active compounds read low 1.01 | [3] 0.996 | locus YEL061C, strain CIN8, active compounds read low 1.01 | [4] 1 | [5] 1.02 | locus YHR087W, strain rtc3, active compounds read low 1.02 | [6] 1.01 | locus YJR043C, strain POL32, active compounds read low 0.972 | locus YJR075W, strain HOC1, active compounds read low 1.02 | locus YLR039C, strain RIC1, active compounds read low 1.06 | locus YLR058C, strain SHM2 (second series), active compounds read low 1 | locus YLR085C, strain ARP6, active compounds read low 1.01 | locus YLR262C, strain YPT6, active compounds read low 1.03 | locus YML094W, strain GIM5, active compounds read low 1.02 | locus YMR219W, strain ESC1, active compounds read low 1.01 | locus YMR263W, strain SAP30, active compounds read low 1.01 | [7] 1 | locus YNL298W, strain CLA4 (second series), active compounds read low 1.03 | [8] 1 | locus YNR030W, strain Alg12, active compounds read low 1.02 | [9] 0.998 | [10] 1.03 | locus YPR135W, strain CTF4, active compounds read low 1.01

O=C(O)[C@@H]1C[C@H](C(=O)O)N1
inactive: [11] 0.943 | [12] 0.984 | [13] 1.06 | [14] 0.988 | [7] 0.986 | [15] 0.99 | [16] 0.967 | [17] 0.965 | [8] 0.987 | [18] 0.973

O=C(NCc1ccco1)c1ccc(Oc2cc(Cl)cc(Cl)c2)o1
inactive: locus YAR019C, strain CDC15, active compounds read low 0.961 | locus YBL105C, strain PKC1, active compounds read low 0.96 | locus YBR135W, strain CKS1, active compounds read low 0.964 | locus YBR136W, strain MEC1, active compounds read low 0.964 | locus YBR160W, strain CDC28, active compounds read low 0.967 | locus YDL017W, strain CDC7, active compounds read low 0.969 | locus YDL028C, strain MPS1, active compounds read low 0.967 | [2] 0.964 | locus YDL108W, strain KIN28, active compounds read low 0.96 | locus YDL132W, strain cdc53, active compounds read low 0.957 | locus YDL214C, strain PRR2, active compounds read low 0.936 | locus YDR052C, strain DBF4, active compounds read low 0.968 | locus YDR054C, strain cdc34, active compounds read low 0.957 | locus YDR226W, strain ADK1, active compounds read low 0.959 | locus YDR477W, strain SNF1, active compounds read low 0.952 | locus YER123W, strain YCK3, active compounds read low 0.932 | locus YER133W, strain GLC7, active compounds read low 0.932 | locus YFL009W, strain cdc4, active compounds read low 0.957 | locus YFL029C, strain CAK1, active compounds read low 0.951 | locus YFR003C, strain YPI1, active compounds read low 0.962 | locus YFR019W, strain FAB1, active compounds read low 0.96 | locus YFR028C, strain CDC14, active compounds read low 0.957 | locus YGR040W, strain KSS1, active compounds read low 0.948 | locus YGR052W, strain FMP48, active compounds read low 0.95 | locus YGR092W, strain DBF2, active compounds read low 0.957 | [5] 1.05 | [19] 1 | locus YHR082C, strain KSP1, active compounds read low 0.994 | locus YHR205W, strain SCH9, active compounds read low 0.952 | locus YIL147C, strain SLN1, active compounds read low 0.964 | [20] 0.931 | locus YJL128C, strain PBS2, active compounds read low 0.914 | locus YJL157C, strain FAR1, active compounds read low 0.941 | locus YJR016C, strain ILV3, active compounds read low 0.955 | locus YJR066W, strain TOR1 (second series), active compounds read low 0.974 | [21] 1.03 | locus YKL048C, strain ELM1, active compounds read low 0.939 | locus YKL067W, strain YNK1, active compounds read low 0.945 | locus YKL101W, strain HSL1, active compounds read low 0.917 | locus YKL193C, strain SDS22, active compounds read low 0.958 | locus YKL203C, strain TOR2, active compounds read low 1.01 | locus YLR133W, strain CKI1, active compounds read low 0.931 | locus YLR403W, strain SFP1, active compounds read low 0.968 | locus YML070W, strain DAK1, active compounds read low 0.94 | locus YMR001C, strain CDC5, active compounds read low 0.956 | locus YMR205C, strain PFK2 (second series), active compounds read low 0.942 | locus YMR277W, strain FCP1, active compounds read low 0.958 | locus YNL006W, strain LST8, active compounds read low 0.971 | locus YNL020C, strain ARK1, active compounds read low 0.939 | locus YNL161W, strain CBK1, active compounds read low 0.967 | [23] 0.963 | locus YNL207W, strain RIO2, active compounds read low 0.947 | locus YNL222W, strain SSU72, active compounds read low 0.964 | locus YNL307C, strain MCK1 (second series), active compounds read low 0.93 | locus YOL078W, strain AVO1, active compounds read low 0.953 | locus YOL136C, strain PFK27, active compounds read low 0.907 | locus YOR061W, strain CKA2, active compounds read low 0.942 | locus YOR119C, strain RIO1, active compounds read low 1.01 | [24] 0.883 | locus YOR329C, strain SCD5, active compounds read low 0.965 | locus YPL031C, strain PHO85, active compounds read low 0.942 | locus YPL153C, strain RAD53, active compounds read low 0.969 | locus YPL204W, strain HRR25, active compounds read low 0.941 | locus YPL209C, strain IPL1, active compounds read low 0.961 | [25] 0.906 | locus YPR025C, strain CCL1, active compounds read low 0.961 | locus YPR106W, strain ISR1, active compounds read low 0.958 | locus YPR111W, strain DBF20, active compounds read low 0.949 | strain NNK1, active compounds read low 0.942 | strain TSCII, active compounds read low 0.955
active: [22] 0.761

O=C(/C=C/c1ccccc1)O[C@H]1C[C@@H](O)[C@]2(O)C=CO[C@@H](O[C@@H]3O[C@H](CO)[C@@H](O)[C@H](O)[C@H]3O)[C@H]12
inactive: locus YAL021C, strain ccr4, active compounds read low 0.996 | locus YAL026C, strain drs2, active compounds read low 1.03 | locus YAL030W, strain snc1, active compounds read low 1.03 | locus YBL061C, strain skt5, active compounds read low 1.02 | locus YBR009C, strain hhf1, active compounds read low 1.05 | locus YBR023C, strain chs3, active compounds read low 1.02 | locus YBR171W, strain sec66, active compounds read low 1.03 | locus YBR231C, strain swc5, active compounds read low 1.03 | locus YBR279W, strain paf1, active compounds read low 1.02 | locus YCL011C, strain gbp2, active compounds read low 1.02 | locus YCL016C, strain dcc1, active compounds read low 1.03 | locus YCL061C, strain MRC1, active compounds read low 1.02 | locus YCL069W, strain vba3, active compounds read low 1.03 | locus YCR088W, strain abp1, active compounds read low 1.02 | locus YDL005C, strain med2, active compounds read low 1.02 | locus YDL040C, strain nat1, active compounds read low 1.03 | locus YDR001C, strain nth1, active compounds read low 1.02 | locus YDR069C, strain doa4, active compounds read low 1.03 | locus YDR137W, strain rgp1, active compounds read low 1.03 | locus YDR159W, strain sac3, active compounds read low 1.05 | locus YDR195W, strain ref2 1.01 | locus YDR297W, strain sur2, active compounds read low 1.02 | locus YDR334W, strain swr1, active compounds read low 1.03 | locus YDR335W, strain msn5, active compounds read low 1.02 | locus YDR392W, strain spt3, active compounds read low 0.927 | locus YEL003W, strain gim4, active compounds read low 1.03 | locus YEL037C, strain rad23, active compounds read low 1.02 | locus YEL061C, strain CIN8 (second series), active compounds read low 1.01 | locus YER015W, strain faa2, active compounds read low 1.02 | locus YER016W, strain bim1, active compounds read low 1.03 | locus YER111C, strain swi4, active compounds read low 1.03 | locus YER155C, strain BEM2 (second series), active compounds read low 1.04 | locus YFR010W, strain ubp6, active compounds read low 1.03 | locus YGL167C, strain pmr1, active compounds read low 1.02 | locus YGL173C, strain kem1, active compounds read low 1.03 | locus YGL227W, strain vid30, active compounds read low 1.03 | locus YGL240W, strain doc1, active compounds read low 1.04 | locus YGL253W, strain hxk2, active compounds read low 1.03 | locus YHR013C, strain ard1, active compounds read low 0.995 | locus YHR027C, strain rpn1, active compounds read low 1.03 | [5] 0.902 | [19] 0.939 | locus YHR142W, strain chs7, active compounds read low 0.998 | locus YJL092W, strain hpr5, active compounds read low 1.02 | locus YJL095W, strain BCK1 (second series), active compounds read low 1.03 | [20] 0.928 | locus YJL115W, strain asf1, active compounds read low 1.03 | locus YJL129C, strain trk1, active compounds read low 1.01 | locus YJL154C, strain vps35, active compounds read low 1.02 | locus YJL164C, strain tpk1, active compounds read low 1.01 | locus YJL166W, strain qcr8, active compounds read low 1.03 | [6] 1.02 | [21] 0.92 | locus YKL160W, strain elf1, active compounds read low 0.989 | locus YKR026C, strain gcn3, active compounds read low 1.03 | locus YKR091W, strain srl3, active compounds read low 1.02 | locus YLL001W, strain dnm1, active compounds read low 1.02 | locus YLL026W, active compounds read low 1.02 | locus YLL041C, strain sdh2, active compounds read low 1.02 | locus YLR027C, strain aat2, active compounds read low 1.02 | [22] 0.878 | locus YLR221C, strain rsa3, active compounds read low 1 | locus YLR258W, strain gsy2, active compounds read low 1.05 | locus YLR262C, strain YPT6 (second series), active compounds read low 1.04 | locus YLR320W, strain mms22, active compounds read low 1.02 | locus YLR342W, strain FKS1, active compounds read low 1.02 | locus YLR357W, strain rsc2, active compounds read low 1.02 | locus YLR370C, strain arc18, active compounds read low 1.02 | locus YLR384C, strain iki3, active compounds read low 1.03 | locus YML120C, strain ndi1, active compounds read low 0.999 | locus YMR058W, strain fet3, active compounds read low 1.02 | locus YMR125W, strain sto1, active compounds read low 1.03 | locus YMR129W, active compounds read low 1.02 | locus YMR205C, strain PFK2, active compounds read low 1.06 | locus YMR231W, strain pep5, active compounds read low 1.03 | locus YNL071W, strain lat1, active compounds read low 1.02 | [23] 0.951 | locus YNL209W, strain ssb2, active compounds read low 1.02 | locus YNL248C, strain rpa49, active compounds read low 0.992 | locus YNL322C, strain KRE1 (second series), active compounds read low 1.03 | locus YNR049C, strain mso1, active compounds read low 1.03 | locus YOR001W, strain rrp6, active compounds read low 1 | locus YOR070C, strain gyp1, active compounds read low 1.03 | locus YOR080W, strain dia2, active compounds read low 1.03 | locus YOR083W, strain WHI5, active compounds read low 0.986 | locus YOR106W, strain vam3, active compounds read low 1.01 | [24] 0.938 | locus YOR265W, strain rbl2, active compounds read low 1.02 | locus YOR270C, strain vph1, active compounds read low 1.03 | locus YOR290C, strain snf2, active compounds read low 0.969 | locus YPL051W, strain arl3, active compounds read low 1.01 | locus YPL078C, strain atp4, active compounds read low 0.996 | locus YPL106C, strain sse1, active compounds read low 1.04 | locus YPL240C, strain hsp82, active compounds read low 1.02 | [25] 0.943

CCCC[N+]1(C)C2CC(OC(=O)[C@H](CO)c3ccccc3)CC1C1OC12 (some centres undefined)
inactive: [1] 1 | [11] 1.05 | [12] 0.996 | [3] 1 | [13] 0.999 | [14] 1.01 | [4] 0.989 | locus YGR229C, strain SMI1, active compounds read low 1.02 | locus YMR307W, strain GAS1, active compounds read low 0.976 | [7] 0.987 | [15] 1.02 | [16] 0.989 | [17] 0.99 | [8] 0.998 | [18] 0.99 | [9] 0.987 | [10] 1

Source: PubChem BioAssay AID1159580 (chemical genetic matrix, 2015)
